Assay results: PubChem BioAssay (Tox21)
Records with an inconclusive call do not appear. Calls of active or inactive are those of the source. Unless noted, calls come from the whole dose curve; as a rule, active = well fitted curve in the direction sought with a large enough effect in the repeat runs; inconclusive = weak or mixed curves; inactive = no such curve, though single readings can be large; an effect the other way counts as inactive or inconclusive.

Tests used:
[1] = qHTS assay to identify small molecule agonists of the estrogen receptor beta (ER-beta) signaling pathway - cell viability counter screen (AID 1259380); note: nearly all actives have a fitted effect of over 30% in size; note: potency is the fitted concentration of half-maximal effect
How it was run: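 Same-well viability counter screen. Cells: ER-beta-UAS-bla HEK293T, plated 6 hr before compound, in 2% charcoal-stripped FBS. Compound exposure 16 hr, 37C; viability by CellTiter-Glo luminescence after 30 min at room temperature.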

[2] = qHTS assay to identify small molecule antagonists of the estrogen receptor beta (ER-beta) signaling pathway - cell viability counter screen (AID 1259382); note: nearly all actives have a fitted effect of over 55% in size; note: potency is the fitted concentration of half-maximal effect;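 for activity change, negative = cytotoxicity: HEK293T cells carrying ER-beta-UAS-bla reporter stimulated with estradiol; series mostly up to about 92 µM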
How it was run: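 Following a 6 hr plating period, HEK293T cells carrying a UAS-driven beta-lactamase reporter under ER-beta control received compounds and 1nM E2 (final). After 16 hr at 37C and 2 hr substrate loading, CellTiter-Glo luminescence indicated viability.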

[3] = target: Estrogen receptor (Homo sapiens) (UniProt P03372); assay: qHTS assay to identify small molecule agonists of the estrogen receptor alpha (ER-alpha) signaling pathway in the presence of an antagonist (AID 1259383; calls by dose curve; note: top concentration of the series differs between compounds; nearly all actives have a fitted effect of over 15% in size)
How it was run: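 Cells are hormone-deprived for 5 days (charcoal-stripped FBS, no phenol red), plated for 24hr, spiked with 10.0nM ICI-182,780, then dosed at 15 concentrations. After 22hr at 37C, ONE-Glo luminescence reports ERE-luciferase activity.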

[4] = qHTS assay to identify small molecule agonists or antagonists of the thyroid stimulating hormone receptor (TSHR) signaling pathway - wild type cell line counter screen (AID 1259384; calls by dose curve)
How it was run: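 Wild-type HEK293 cells were plated 18 h at 37 C/5% CO2, pin-dosed with compound plus Ro20-1724 medium, held 30 min at room temperature, then given cAMP-d2 and anti-cAMP-cryptate; fluorescence was read after 1 h. Fifteen concentrations, triplicate.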

[5] = target: Thyrotropin receptor (Homo sapiens) (UniProt P16473); assay: qHTS assay to identify small molecule antagonists of the thyroid stimulating hormone receptor (TSHR) signaling pathway (AID 1259385; calls by dose curve; note: nearly all actives have a fitted effect of over 20% in size)
How it was run: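 TSHR-HEK293 cells were plated and held 18 h at 37C/5% CO2, then given compound plus Ro20-1724 and stimulated with TSH at 1.5 ng/mL final. After 30 min at room temperature, cAMP was detected with cAMP-d2/anti-cAMP-cryptate (1 h) by fluorescence.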

[6] = target: Progesterone receptor (Homo sapiens) (UniProt P06401); assay: qHTS assay to identify small molecule agonists of the progesterone receptor (PR) signaling pathway (AID 1346784; calls by dose curve; note: nearly all actives have a fitted effect of over 30% in size)
How it was run: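 HEK 293T PR-UAS-bla reporter cells, 2% charcoal-stripped FBS; 6 hr settle at 37C/5% CO2, compound (DMSO) 16 hr, LiveBLAzer B/G FRET substrate 2 hr RT, fluorescence intensity read.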

[7] = target: Progesterone receptor (Homo sapiens) (UniProt P06401); assay: qHTS assay to identify small molecule antagonists of the progesterone receptor (PR) signaling pathway (AID 1346795; active = well fitted inhibition curve with a large enough effect in the signal ratio in the repeat runs, not every such curve was filed as active; the % refers to the signal ratio; note: potency is the fitted concentration of half-maximal effect)
How it was run: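 Beta-lactamase reporter, HEK293T PR-UAS-bla line; 2% charcoal-stripped FBS; 6 hr pre-incubation, 37C/5% CO2. Compound + R5020 1 nM final, 16 hr. LiveBLAzer B/G FRET substrate, 2 hr RT; fluorescence intensity read.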

[8] = qHTS assay to identify small molecule antagonists of the progesterone receptor (PR) signaling pathway - cell viability counter screen (AID 1346798); note: nearly all actives have a fitted effect of over 50% in size; note: potency is the fitted concentration of half-maximal effect; for activity change, negative = cytotoxicity: series mostly up to about 92 µM
How it was run: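 Luminescence readout (CellTiter-Glo, 30 min, RT) of viability in PR-UAS-bla HEK293T cells exposed to compound and R5020 agonist for 16 hr at 37C, 5% CO2; run in the same wells as the beta-lactamase reporter read.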

[9] = qHTS assay to identify small molecule agonists of the progesterone receptor (PR) signaling pathway - cell viability counter screen (AID 1346799; calls by dose curve; note: nearly all actives have a fitted effect of over 45% in size; note: potency is the fitted concentration of half-maximal effect)
How it was run: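 HEK293T PR-UAS-bla, 3,000 cells/well, 2% charcoal-stripped FBS; 6 h settle, compound 16 h at 37C/5% CO2; LiveBLAzer 2 h RT, then CellTiter-Glo 30 min RT, luminescence read.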

[10] = qHTS assay to identify small molecule antagonists of the TGF-beta/Smad signaling pathway - cell viability counter screen (AID 1346824); note: nearly all actives have a fitted effect of over 50% in size
How it was run: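 SBE-bla HEK 293T cells were plated overnight at 37 C, then given compounds in DMSO plus TGF-beta1 (added as 0.25 ng/mL solution) for 5 hr. After the bla read, CellTiter-Glo was added to the same wells and luminescence read after 30 min at room temperature.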

[11] = qHTS assay to identify small molecule agonists of the TGF-beta/Smad signaling pathway - cell viability counter screen (AID 1346829); note: top concentration of the series differs between compounds; nearly all actives have a fitted effect of over 45% in size
How it was run: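 Cytotoxicity counter screen: CellTiter-Glo luminescence (30 min, room temperature) measured in the SBE-bla HEK 293T reporter wells after 5 hr compound treatment at 37 C and the 2 hr substrate step.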

[12] = qHTS assay to identify small molecule agonists of the TGF-beta/Smad signaling pathway (AID 1346859; active = well fitted activation curve with a large enough effect in the signal ratio in the repeat runs, not every such curve was filed as active; the % refers to the signal ratio; note: series mostly up to about 77 µM)
How it was run: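 Read-out: fluorescence at 460 and 530 nm (405 nm excitation) after a 2 hr room-temperature incubation with beta-lactamase FRET substrate. SBE-bla HEK 293T cells had been treated with test compounds for 5 hr at 37 C.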

[13] = target: Thyrotropin-releasing hormone receptor (Homo sapiens) (UniProt P34981); assay: qHTS assay to identify small molecule antagonists of the thyrotropin-releasing hormone receptor (TRHR) signaling pathway (AID 1346877; active = well fitted inhibition curve with a large enough effect in the repeat runs, not every such curve was filed as active; note: series mostly up to about 51 µM)
How it was run: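 Cells (TRHR-HEK293) are plated and kept 18 h at 37 °C/5% CO2. A calcium-sensitive dye is added for 2 h, compound follows for 5 min at room temperature, and TRH is then given at 1 nM final.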

[14] = target: Thyrotropin-releasing hormone receptor (Homo sapiens) (UniProt P34981); assay: qHTS assay to identify small molecule agonists of the thyrotropin-releasing hormone receptor (TRHR) signaling pathway (AID 1346891; calls by dose curve;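 note: HEK293 cells expressing TRHR with calcium dye readout; series mostly up to about 58 µM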)
How it was run: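 HEK293/TRHR cells, 1500 per well, 18 h 37 °C; Ca dye 2 h 37 °C; pin-tool compound addition (agonist mode); kinetic fluorescence 3 min, 1 s reads; 15 concentrations, triplicate.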

[15] = Human pregnane X receptor (PXR) small molecule agonists, qHTS cell viability counter screen (AID 1346977); note: nearly all actives have a fitted effect of over 50% in size; note: potency is the fitted concentration of half-maximal effect
How it was run: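 Fluorescence read-out (CellTiter-Fluor) of viability in PXR-Luc HepG2 cells, multiplexed with the luciferase agonist read. Compounds in DMSO added after 5hr plating; 24hr total exposure at 37C, 5% CO2.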

[16] = Caspase-3/7 induction in HepG2 cells by small molecules, qHTS assay (AID 1346978); note: nearly all actives have a fitted effect of over 15% in size; note: potency is the fitted concentration of half-maximal effect
How it was run: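 Wild-type HepG2 cells (2,000/well) were settled 5 h at 37 C, 5% CO2, then exposed to compounds in DMSO for 17 h. Caspase-3/7 activity was read by luminescence 30 min after adding Caspase-Glo 3/7 reagent at room temperature.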

[17] = Caspase-3/7 induction in CHO-K1 cells by small molecules, qHTS cell viability counter screen (AID 1346979); note: nearly all actives have a fitted effect of over 35% in size; note: potency is the fitted concentration of half-maximal effect
How it was run: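 CHO-K1 wt, 1,500 cells/well; 5hr pre-incubation 37C/5% CO2; compound pin transfer (DMSO); 16hr exposure; CellTiter-Fluor added, 1hr, fluorescence read.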

[18] = Caspase-3/7 induction in CHO-K1 cells by small molecules, qHTS assay (AID 1346980); note: nearly all actives have a fitted effect of over 15% in size
How it was run: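 Wild-type cells were seeded at 1,500 per well and settled 5 hr at 37 C, 5% CO2, then exposed to DMSO-dissolved compounds for 17 hr. Caspase-Glo 3/7 reagent was added, and luminescence was read after 30min at room temperature.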

[19] = target: Androgen receptor (Homo sapiens) (UniProt P10275); assay: qHTS assay to identify small molecule agonists of the androgen receptor (AR) signaling pathway in the presence of an antagonist (AID 1259381; calls by dose curve; note: nearly all actives have a fitted effect of over 15% in size)
How it was run: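 Cells are MDA-kb2 (human breast carcinoma, MMTV-luc, AR/GR responsive). Nilutamide is present at 3.0uM final throughout; compounds are added at 15 concentrations and incubated 16hr at 37C before ONE-Glo luminescence detection.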

[20] = qHTS assay to identify small molecule agonists of the estrogen receptor alpha (ER-alpha) signaling pathway in the presence of an antagonist - cell viability counter screen (AID 1259386);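 note: cells exposed to compounds for 22 h at 37 °C before the viability read; nearly all actives have a fitted effect of over 30% in size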; note: potency is the fitted concentration of half-maximal effect; for activity change, negative = cytotoxicity: series mostly up to about 92 µM
How it was run: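 Cells are starved of estrogens for 5 days in charcoal-stripped serum, seeded for 24hr and co-treated with ICI-182,780 (10.0nM final) and test compounds. After 22hr at 37C, viability is read as CellTiter-Fluor fluorescence.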
% is set by controls: 0 for no effect and ±100 for the full control effect.

Chain of Progesterone receptor (Homo sapiens) (P06401 whole entry, looked up): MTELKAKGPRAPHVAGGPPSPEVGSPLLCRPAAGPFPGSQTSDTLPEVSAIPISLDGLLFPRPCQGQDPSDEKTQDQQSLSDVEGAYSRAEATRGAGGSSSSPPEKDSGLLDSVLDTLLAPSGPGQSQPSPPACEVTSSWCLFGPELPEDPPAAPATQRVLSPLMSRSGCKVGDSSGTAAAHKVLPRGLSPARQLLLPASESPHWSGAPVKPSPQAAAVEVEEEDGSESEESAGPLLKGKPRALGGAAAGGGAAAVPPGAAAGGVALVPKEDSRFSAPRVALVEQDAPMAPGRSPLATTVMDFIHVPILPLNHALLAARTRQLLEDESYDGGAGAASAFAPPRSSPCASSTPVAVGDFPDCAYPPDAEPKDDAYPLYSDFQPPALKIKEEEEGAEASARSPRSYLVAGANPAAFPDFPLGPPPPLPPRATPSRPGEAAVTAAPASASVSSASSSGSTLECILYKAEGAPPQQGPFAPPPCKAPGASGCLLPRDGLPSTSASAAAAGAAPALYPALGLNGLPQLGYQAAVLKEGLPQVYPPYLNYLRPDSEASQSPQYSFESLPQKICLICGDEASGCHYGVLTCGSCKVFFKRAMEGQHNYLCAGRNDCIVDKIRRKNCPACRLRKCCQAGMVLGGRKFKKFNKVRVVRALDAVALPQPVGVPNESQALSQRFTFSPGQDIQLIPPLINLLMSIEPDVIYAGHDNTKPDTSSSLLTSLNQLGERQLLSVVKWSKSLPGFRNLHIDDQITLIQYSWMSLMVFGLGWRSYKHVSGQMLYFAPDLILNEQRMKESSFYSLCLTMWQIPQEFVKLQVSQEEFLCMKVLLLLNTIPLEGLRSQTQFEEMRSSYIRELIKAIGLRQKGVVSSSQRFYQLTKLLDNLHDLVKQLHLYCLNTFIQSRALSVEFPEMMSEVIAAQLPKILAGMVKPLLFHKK
Chain of Thyrotropin receptor (Homo sapiens) (P16473 whole entry, looked up): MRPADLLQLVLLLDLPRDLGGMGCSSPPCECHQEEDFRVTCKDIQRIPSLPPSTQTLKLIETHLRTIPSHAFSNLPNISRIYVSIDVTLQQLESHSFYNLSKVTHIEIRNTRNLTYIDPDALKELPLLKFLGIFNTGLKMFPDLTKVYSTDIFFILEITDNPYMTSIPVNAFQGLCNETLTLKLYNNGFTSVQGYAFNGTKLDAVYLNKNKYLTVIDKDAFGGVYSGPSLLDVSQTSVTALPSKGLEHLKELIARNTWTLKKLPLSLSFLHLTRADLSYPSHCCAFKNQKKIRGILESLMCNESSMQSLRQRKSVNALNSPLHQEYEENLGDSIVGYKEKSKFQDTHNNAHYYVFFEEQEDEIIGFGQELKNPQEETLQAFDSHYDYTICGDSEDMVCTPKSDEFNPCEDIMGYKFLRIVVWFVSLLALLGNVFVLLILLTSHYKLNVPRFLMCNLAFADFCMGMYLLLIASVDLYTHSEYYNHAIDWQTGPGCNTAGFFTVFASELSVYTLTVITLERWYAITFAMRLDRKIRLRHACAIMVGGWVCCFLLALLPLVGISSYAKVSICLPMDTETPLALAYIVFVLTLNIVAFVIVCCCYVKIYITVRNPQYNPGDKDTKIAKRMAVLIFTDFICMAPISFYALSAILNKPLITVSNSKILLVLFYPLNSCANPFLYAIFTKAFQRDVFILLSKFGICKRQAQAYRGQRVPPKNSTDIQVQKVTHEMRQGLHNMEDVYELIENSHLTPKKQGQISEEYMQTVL
Chain of Estrogen receptor (Homo sapiens) (P03372 whole entry, looked up): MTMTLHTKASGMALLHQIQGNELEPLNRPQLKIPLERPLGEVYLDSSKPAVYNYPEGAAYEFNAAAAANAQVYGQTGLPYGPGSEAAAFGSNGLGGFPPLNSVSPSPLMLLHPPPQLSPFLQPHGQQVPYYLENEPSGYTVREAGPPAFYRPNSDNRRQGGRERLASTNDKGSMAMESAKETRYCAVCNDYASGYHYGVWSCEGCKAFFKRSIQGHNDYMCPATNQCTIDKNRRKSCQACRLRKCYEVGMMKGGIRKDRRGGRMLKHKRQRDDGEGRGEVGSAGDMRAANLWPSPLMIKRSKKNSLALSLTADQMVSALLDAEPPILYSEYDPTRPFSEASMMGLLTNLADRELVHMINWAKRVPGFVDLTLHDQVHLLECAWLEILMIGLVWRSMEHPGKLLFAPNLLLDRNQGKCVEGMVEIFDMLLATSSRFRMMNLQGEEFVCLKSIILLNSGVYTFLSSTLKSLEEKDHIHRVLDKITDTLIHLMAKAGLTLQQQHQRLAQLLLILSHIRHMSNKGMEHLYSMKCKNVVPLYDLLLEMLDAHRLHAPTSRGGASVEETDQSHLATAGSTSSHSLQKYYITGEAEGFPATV
Chain of Thyrotropin-releasing hormone receptor (Homo sapiens) (P34981 whole entry, looked up): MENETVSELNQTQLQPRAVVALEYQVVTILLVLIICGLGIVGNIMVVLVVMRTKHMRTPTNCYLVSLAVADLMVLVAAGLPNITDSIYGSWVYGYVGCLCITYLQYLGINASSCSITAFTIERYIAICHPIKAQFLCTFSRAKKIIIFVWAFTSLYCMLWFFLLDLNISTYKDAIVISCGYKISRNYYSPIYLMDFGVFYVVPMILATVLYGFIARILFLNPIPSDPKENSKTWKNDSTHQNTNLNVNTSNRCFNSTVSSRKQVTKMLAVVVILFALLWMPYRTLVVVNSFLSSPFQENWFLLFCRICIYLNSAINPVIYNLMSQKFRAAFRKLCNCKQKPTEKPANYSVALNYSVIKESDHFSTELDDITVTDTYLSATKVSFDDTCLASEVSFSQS
Chain of Androgen receptor (Homo sapiens) (P10275 whole entry, looked up): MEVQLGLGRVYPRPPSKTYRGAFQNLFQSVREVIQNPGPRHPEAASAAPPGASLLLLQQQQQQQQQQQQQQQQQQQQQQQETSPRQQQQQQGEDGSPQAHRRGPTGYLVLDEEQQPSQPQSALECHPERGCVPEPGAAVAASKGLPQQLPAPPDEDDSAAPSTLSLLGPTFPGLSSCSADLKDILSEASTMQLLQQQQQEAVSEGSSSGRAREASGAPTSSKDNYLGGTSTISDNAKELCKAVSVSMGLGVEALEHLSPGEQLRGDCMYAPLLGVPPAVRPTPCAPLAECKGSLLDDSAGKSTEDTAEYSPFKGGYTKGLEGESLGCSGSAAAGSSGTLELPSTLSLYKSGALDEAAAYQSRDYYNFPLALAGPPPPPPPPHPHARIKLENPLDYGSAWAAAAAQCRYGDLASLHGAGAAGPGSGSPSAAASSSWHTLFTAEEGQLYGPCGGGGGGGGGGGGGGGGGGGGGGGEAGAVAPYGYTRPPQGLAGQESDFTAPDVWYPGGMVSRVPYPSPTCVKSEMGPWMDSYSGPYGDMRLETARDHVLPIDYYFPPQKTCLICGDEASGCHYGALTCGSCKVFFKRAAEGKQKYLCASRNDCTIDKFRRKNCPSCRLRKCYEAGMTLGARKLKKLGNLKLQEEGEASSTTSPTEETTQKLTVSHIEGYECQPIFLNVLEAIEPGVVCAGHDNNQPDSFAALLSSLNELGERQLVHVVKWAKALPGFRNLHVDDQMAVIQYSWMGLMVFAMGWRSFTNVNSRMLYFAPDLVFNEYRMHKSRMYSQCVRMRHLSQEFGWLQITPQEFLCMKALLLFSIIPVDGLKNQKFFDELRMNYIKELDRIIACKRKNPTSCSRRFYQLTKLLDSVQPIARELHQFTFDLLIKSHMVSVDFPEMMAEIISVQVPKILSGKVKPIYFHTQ

CCCC(C)C=O (centres undefined)
inactive: Potency [1] | Potency [2] | Potency [3] | Potency [4] | Potency [5] | outcome [6] | Potency [7] | Potency [8] | Potency [9] | Potency [10] | Potency [11] | outcome [12] | Potency [13] | Potency [14] | Potency [15] | Potency [16] | Potency [17] | Potency [18]

O=C(O)CN(CCCN(CC(=O)O)CC(=O)O)CC(=O)O
inactive: activity change, negative = cytotoxicity [1] -20.5% [at 19 µM] | activation [19] 1.23% [at 19 µM] | activation [3] -0.204% [at 19 µM] | cAMP activity change [4] 0.161% [at 18.9 µM, hits give high values] | activity change, negative = inhibition [5] 1.63% [at 19 µM] | activity change, negative = cytotoxicity [20] -13.1% [at 19 µM] | activation [6] 8.3% [at 19 µM] | activity change, negative = inhibition [7] -17.6% [at 18.9 µM] | activity change, negative = cytotoxicity [8] -17.6% [at 18.9 µM] | activity change, negative = cytotoxicity [9] -13.8% [at 19 µM] | viability change, negative = cytotoxic [10] 5.13% [at 15.8 µM] | activation [12] 0.66% [at 15.8 µM] | activation [14] 0.0527% [at 11.8 µM] | caspase activation [16] 0.754% [at 19 µM] | caspase-3/7 activation [18] 5.17% [at 19 µM]
active: Potency [17] 11.6 µM

Cc1cc(Br)ccc1NC(=O)CCl
inactive: Potency [3] | Potency [4] | Potency [5] | outcome [6] | Potency [10] | Potency [13] | Potency [14] | Potency [16] | Potency [18]
active: Potency [1] 30.6 µM | Potency [2] 30.6 µM | Potency [8] 15.4 µM | Potency [9] 27.3 µM | Potency [15] 54.5 µM | Potency [17] 21.7 µM

COc1cc(/C=C/C(=O)CC(=O)/C=C/c2ccc(O)c(OC)c2)ccc1O
active: Potency [1] 69 µM | Potency [20] 61.5 µM | Potency [15] 30.8 µM | Potency [17] 43.5 µM
inactive: Potency [19] | Potency [3] | Potency [4] | Potency [18]

O=C(CCN1CCC(c2ccccc2)C1)c1ccc2c(c1)OCCO2 (centres undefined)
active: Potency [15] 23.7 µM | Potency [17] 26.6 µM
inactive: Potency [1] | Potency [2] | Potency [3] | Potency [4] | Potency [5] | Potency [20] | Potency [7] | Potency [8] | Potency [10] | Potency [11] | outcome [12] | Potency [13] | Potency [14] | Potency [16] | Potency [18]

CN1CCN(c2ccccc2/C=C2\SCCN(c3ccc(Cl)c(Cl)c3)C2=O)CC1
active: Potency [1] 30.6 µM | Potency [2] 61.1 µM | Potency [20] 68.6 µM | Potency [15] 27.3 µM | Potency [16] 61.1 µM
inactive: Potency [3] | Potency [4]

CC(O)(c1ccc(Cl)cc1)c1ccc(Cl)cc1
inactive: Potency [1] | Potency [2] | Potency [3] | Potency [4] | Potency [5] | Potency [20] | outcome [6] | Potency [9] | Potency [10] | Potency [11] | outcome [12] | Potency [14] | Potency [18]

CCCCCCCCCCCCN1CCCC1=O
active: Potency [1] 48.6 µM | Potency [2] 54.5 µM | Potency [7] 48.6 µM | Potency [17] 61.1 µM
inactive: Potency [3] | Potency [4] | Potency [20] | outcome [6] | Potency [10] | Potency [11] | outcome [12] | Potency [13] | Potency [14] | Potency [18]

CC1(C)[C@H]2CC[C@]1(C)C(=O)C2
inactive: Potency [1] | Potency [2] | Potency [3] | Potency [4] | Potency [5] | Potency [20] | outcome [6] | Potency [8] | Potency [10] | Potency [11] | outcome [12] | Potency [13] | Potency [14] | Potency [15] | Potency [16] | Potency [18]
